One experiment deals with GABRA1. Put plainly: pooled miR-30 sensor sort-seq; sequence = guide strand. Particulars: shRNA.
As for TAGCTTGTGAAATTTAGGCAGG, the sensor-assay potency score (higher = more potent) was -0.747. For TACATCTATTGTATATTCCATA, the sensor-assay potency score (higher = more potent) was -0.691.

With TTTTCTTGTATCTTTGAACCAT, the sensor-assay potency score (higher = more potent) was 0.355. Turning to TTTCTTGTATCTTTGAACCATC, the sensor-assay potency score (higher = more potent) was -0.813.

As to TTGTGAGAGAATCACTGTCATT, the sensor-assay potency score (higher = more potent) is -1.6.

For TTACACGCTCTCCCAATCCTGG, the sensor-assay potency score (higher = more potent) was -1.04. On the same count and under the same terms, the value for TTAAATATCTGTTAAACTCTAT was -0.0161. Still for that read-out and setting: the value for TCTTCTGCTACAACCACTGAGC was -0.0993; that for TACTTGACTGGACAATTCCAGA was -1.07; that for TATTTATCTCTAAAACATCTGG was -0.271. Still for that read-out and setting: the value for ATTGTCATAACCATCTAGGAGT was -0.817.

As to TATATATCTACAAATGACCTAG, the sensor-assay potency score (higher = more potent) is 0.243.

Another experiment addresses GABRB2. Described as above. Particulars: shRNA.
Regarding TTATCGTTCAGGAAATAGGTAT, the sensor-assay potency score (higher = more potent) was -0.408. Same read-out and setting: then TCTGAGTCCATAAAGGACGGTG, with -0.531.

In turn, TGAAAGTACATTGTCAAGGTAT had a sensor-assay potency score (higher = more potent) of 0.245. The sequence TTCAGGAGTCTATCCACCGTCT gave a sensor-assay potency score (higher = more potent) of 0.156.

Regarding TTACATTATAGGACAGCCTCTT, the sensor-assay potency score (higher = more potent) was -0.0422. Turning to TTTGTAATCTACAATAGAGAAC, the sensor-assay potency score (higher = more potent) was -1.05. On the same count and under the same terms, then TTTCAGGAGTCTATCCACCGTC, with -0.228; and TAATCTACAATAGAGAACTGTG, with -0.184; and TCAGAAACCATATCGATGCTGG, with 0.313. Regarding TTGCGCCACATGTCGTTCCAGA, the sensor-assay potency score (higher = more potent) was -0.912. Still for that read-out and setting: the value for TTTCTCTTAAGCTTAAAGCTGA was -0.0649. As for TCTACAATAGAGAACTGTGGAA, the sensor-assay potency score (higher = more potent) was -0.939. On the same count and under the same terms, then TACATTATAGGACAGCCTCTTA, with -0.982; and TGAAGCATCGTAATTAATCCAG, with -0.467; and TATTACATTATAGGACAGCCTC, with -0.766.

Consider TCATAGGCTAGCATTGTGCTTC, for which the sensor-assay potency score (higher = more potent) is -0.299. The same measure, in the same setting: then TTGTTGAAAGTACATTGTCAAG, with -1.79; and TAGGCTAGCATTGTGCTTCTGG, with 0.754; and TTAACCAGCGACATATTACTAG, with -0.576. Consider TTAATCCAGAAGGAGACCCAGG, for which the sensor-assay potency score (higher = more potent) is -0.469.

TTAAAGCTGAGGGATAACCTGG: the sensor-assay potency score (higher = more potent) was -0.689. The same measure, in the same setting: the value for TATCTCTCCAGGCTTGTTGAAA was -1.12.

The next experiment concerns the target GABRP. The experiment is described as above. The settings on record: shRNA.
Turning to TTCATTGTCAAGTCACTGTAGT, the sensor-assay potency score (higher = more potent) stood at 0.147.

Consider ATAGTGATCAACATTACTGGGG, for which the sensor-assay potency score (higher = more potent) came to 0.527.

With TTTTCTCGGAAGACAAACTTGA, the sensor-assay potency score (higher = more potent) was -0.264. Same read-out and setting: the value for TTACTCTCTGAAATGCTAGAGA was -0.589; that for TAGTGTAATTTCCTGTCTCCTG was -0.339. Still for that read-out and setting: then TCAAACTGTAAGACCAATCTAG, with 0.125.

The values are drawn from the OligoGym collection.
Also: reference of the scale not given here.
